Compound activity as filed in PubChem.
This is a sample that favours compounds with a hit; in the whole collection about 14% have one here.
Marburg entry inh: qHTS for inhibitors of binding or entry into cells for Marburg Virus. Marburg virus pseudotyped entry inhibition, cell reporter. Potency, µM (doses to about 37.8 µM), for the others: at the top dose activity change, negative = inhibition, usual class: inhibitors. hit rate 1.8% among 300,000; calls by dose curve; tested in HEK293 cells; note: potency is the fitted concentration of half-maximal effect
LASV entry inh: qHTS for Inhibitors of binding or entry into cells for Lassa Virus. Lassa virus pseudotype entry inhibition, cell reporter. Potency, µM (top dose mostly 37.9 µM), for the others: top-dose activity change, negative = inhibition, actives largely listed as inhibitors. hit rate 1.2% among 300,000; calls by dose curve; tested in HEK293 cells; note: potency is the fitted concentration of half-maximal effect; nearly all actives have a fitted effect of over 50% in size
Pf growth 48h: Primary qHTS for delayed death inhibitors of the malarial parasite plastid, 48 hour incubation | P. falciparum luciferase growth in erythrocytes, 48 h | hit rate 5.9% among 310,000 | Potency, µM (series often up to 28.7 µM), inactives show top-dose activity change, negative = inhibition, usual class: inhibitors; note: potency is the fitted concentration of half-maximal effect
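First compound was added to culture medium, then infected red cells at 0.1% parasitemia and 2% hematocrit (final). After incubation at 37 C under 5% CO2, luciferase detection reagent was dispensed and light output recorded.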
Pf growth 96h: Primary qHTS for delayed death inhibitors of the malarial parasite plastid, 96 hour incubation; P. falciparum luciferase reporter growth, 96 h; Potency, µM (series often up to 28.7 µM), without a hit: top-dose activity change, negative = inhibition, most hits filed as inhibitors; hit rate 6.9% among 320,000; note: potency is the fitted concentration of half-maximal effect
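P. falciparum expressing integrated firefly luciferase grown in erythrocytes (2% hematocrit, 0.05% parasitemia final) with compounds for 96 hours at 37 C, 5% CO2. Growth inhibition read as loss of luminescence after adding luciferase detection reagent.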
HCMV antiviral: qHTS Assay for inhibitors of the human cytomegalovirus (HCMV). AID 1259415, 2018. HFF cells, HCMV-luciferase reporter, 72 h; hits give low values. hit rate 4.5% among 410,000. activity change, negative = inhibition, % at 57.5 µM; in the data active = activity change below about -60%; inconclusive = no clear call, values can overlap the other calls; inactive = above about -39%
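Screen run at 2 compound doses on HFFs infected with reporter HCMV, MOI 1 PFU/cell. Luciferase activity from cell lysates at 72 h post infection gave inhibition relative to buffer-only and Salinomycin wells.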
HCV inh: qHTS Assay for Inhibitors of Hepatitis C Virus (HCV). Huh7.5.1 HCVcc-Cre infection, luciferase reporter, 44 h. Potency, µM (doses to about 41.8 µM), for the others: at the highest dose activity change, negative = inhibition, usual class: inhibitors. AID 651820, 2012. hit rate 3.4% among 340,000; note: potency is the fitted concentration of half-maximal effect
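After 44 h co-culture of compound, cells and HCVcc-Cre (~0.5 moi), substrate is added for 15 min at room temperature and luciferase measured over 15 sec. Cells were seeded at 1,000/well and pre-cultured 4 h.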
* = called active by the depositor; ? = inconclusive; nt = no result shown; [ ] = dose if it differs, or a comment. Unless noted, calls come from the whole dose curve; as a rule, active = well fitted inhibition curve with a large enough effect; inconclusive = small, poorly fitted or top-dose-only effect, or another doubt; inactive = no such curve, though single readings can be large or run the other way. % is set by controls: 0 for no effect and ±100 for the full control effect.

SMILES	Marburg entry inh	LASV entry inh	Pf growth 48h	Pf growth 96h	HCMV antiviral	HCV inh
CCC1CCCCN1c1nc(-c2cccc(OC)c2O)nc2ccccc12 (centres undefined)	?	-5.7%	?	?	38.8	?
N#C/C(=C\c1cn(-c2ccccc2)nc1-c1cc2ccccc2o1)c1nc2ccccc2[nH]1	13.2%	?	1.04µM*	0.657µM*	57.5	2.6%
COc1cccc(CN2CCCN(CC(=O)Nc3ccc4c(c3)OCCO4)S2(=O)=O)c1	nt	-8.6%[46.1 µM]	nt	nt	12.1	nt
CCN(C)C(=O)C1=COC2=NC(=O)N(Cc3ccccc3)CCN12	nt	nt	nt	nt	-2.6	nt
CC(NC(=S)NC1CCC(C(C)(C)C)CC1)c1ccccc1 (centres undefined)	nt	nt	7.38µM*	9.28µM*	-81.7*	?
CCN(CC)CCC(c1cc(OC)c(OC)c(OC)c1)c1c(O)cc(OC)cc1OC (centres undefined)	nt	nt	3.29µM*	2.94µM*	-4.8	4.6%
CN1CCN(S(=O)(=O)c2ccc(NC(=O)C(C)(C)C)cc2)CC1	26.0%	11.7%	nt	?	-107.8*	7.3%
Cc1cccc(NC2=C(NC(=O)c3ccccc3)C(=O)c3ccccc3C2=O)c1	18.9%	-10.7%	0.465µM*	?	-20.0	?
O=C(NCc1cccnc1)c1cccc(S(=O)(=O)N2CCCCC2)c1	-7.0%	10.5%	-14.4%	41.7%	-80.8*	-16.2%
COc1cccc(NC(=O)C2CCN(Cc3cnn(-c4ccccc4)c3-n3cccc3)CC2)c1	?	?	nt	?	-18.9	11.2µM*
O=C(/C=C/c1ccccc1)NC(=S)Nc1ccc(N2CCOCC2)cc1	0.5%	-25.4%	5.4%	-15.3%	-12.9	-22.2%
CC(Sc1ccccc1)C(=O)NCCc1ccccc1 (centres undefined)	nt	nt	15.0%	9.28µM*	38.4	9.0%
CC(C)C[C@H]1COc2cc(F)ccc2S(=O)(=O)N1	nt	-1.8%[46.1 µM]	nt	nt	nt	nt
Cc1ccc(NC(=O)Cn2c(-c3ccc(F)cc3)cnc2SCC(=O)Nc2c(C)cccc2C)cc1	?	?	0.1%	12.9%	-77.7*	0.8%
CCOC(=O)c1c(C)[nH]c(C)c1S(=O)(=O)N1CCCC(C(=O)Nc2ccccc2OCC)C1 (centres undefined)	nt	-1.7%[46.1 µM]	nt	nt	-9.5	nt
CCN1C(=O)[C@H]2[C@@H](c3ccc(-c4ccc(OC)cc4)c(OC)c3)N3CCCC[C@@]3(C(=O)OC)[C@H]2C1=O	nt	nt	11.7µM*	9.28µM*	8.6	?
CCN(CC)c1ccc([N+](=O)[O-])cc1/C=N/NC(=O)CC#N	3.7%	-5.4%	?	?	-22.0	0.8%
Cc1cc(NC(=O)c2ccc3c(c2)C(=O)N(CCC(C)C)C3=O)no1	-6.8%	-5.2%	11.2%	9.2%	-14.2	26.2%
CCSc1nc2c(c(=O)n(C)c(=O)n2C)n1Cc1ccc(Cl)cc1	-4.2%	-8.6%	nt	nt	-27.5	?
O=C(NCc1ccccc1)Nc1cccn(Cc2c(F)cccc2Cl)c1=O	nt	nt	-23.6%	-39.2%	-74.4*	?
COc1ccc(CCC(=O)N2CCN(c3cccc(C)c3C)CC2)cc1	20.4%[46.1 µM]	nt	?	?	-79.6*	-25.7%
CC(C)(C)N=Cc1c(O)ccc2oc3c(c12)CCCC3	nt	nt	23.2%[0.00184 µM]	7.3%	5.4	-2.6%
COc1ccccc1NC(=S)NNC(=O)c1cc(C)nn1C	?	2.3%	nt	?	-102.5*	-2.6%
COc1ccc(CCNc2cc(C)nc3c(-c4ccc(Cl)cc4)cnn23)cc1OC	-11.5%	-4.0%	-13.8%	4.6%	34.2	?
C=C1C(=O)[C@@]23[C@H](O)C[C@@H]4C(C)(C)CC[C@H](O)[C@]4(C)[C@@H]2C[C@H](O)[C@@H]1[C@H]3O	20.6µM*	?	9.28µM*	4.15µM*	-76.2*	2.2%
SMILES	Marburg entry inh	LASV entry inh	Pf growth 48h	Pf growth 96h	HCMV antiviral	HCV inh
CCCOc1ccc(-c2nonc2NC(=O)c2cc(OC)c(OC)c(OC)c2)cc1OCCC	-18.9%[46.1 µM]	-20.5%[46.1 µM]	nt	nt	-76.2*	nt
CCN1CCN(Cc2ccc(C)cc2)CC1	-16.0%	-3.7%	4.1%	5.22µM*	62.7	6.2%
COC(=O)[C@]1(CC(C)C)N[C@H](c2ccc(-c3cccc(Cl)c3)cc2)[C@@H]2C(=O)N(C)C(=O)[C@@H]21	nt	nt	2.62µM*	1.31µM*	64.5	?
Cc1cccc(NS(=O)(=O)c2cc3c4c(c2)CC(=O)N4CCC3)c1C	nt	nt	?	75.0%	-26.8	?
CC(C)NC(=O)C1(C)CCCN1C(=O)c1ccccc1Br (centres undefined)	nt	nt	nt	nt	18.8	nt
CC(C)(C)NC(=O)CN(C(=O)CCC(=O)Nc1nccs1)c1ccccc1F	nt	nt	nt	nt	-18.7	nt
NNC(=O)CN1C(c2ccc(Cl)cc2)=Nc2ccc(Br)cc2C1c1ccccc1 (centres undefined)	?	-0.2%	8.28µM*	34.1%	75.5	-14.2%
COc1ccc(C(CC(=O)N2CCCC2)c2ccc(F)cc2)cc1 (centres undefined)	?	-9.5%[46.1 µM]	-6.1%	-11.8%	32.7	24.7%
O=C(NCCN1CCCCC1)[C@H]1[C@H](CO)[C@H]2Cn3c(cccc3=O)[C@@H]1N2C(=O)C1CC1	nt	nt	nt	nt	-4.8	nt
CN(CC(=O)Nc1ccc(Cl)cc1)C1CCCCC1	nt	nt	0.0%	-36.5%	-18.1	0.8%
Cc1ccc(CC2(OCCN(C)C)CCC(C(C)(C)C)CC2)cc1 (centres undefined)	10µM*	?	nt	nt	?	-26.1%
Cc1ccc(S(=O)(=O)/N=C2\C=C(Nc3cccc(C(=O)O)c3)C(=O)c3ccccc32)cc1	?	?	4.65µM*	-9.4%	2.9	-6.6%
Brc1ccc(CN2CCc3nc(N4CCN(c5ncccn5)CC4)ncc3C2)cc1	nt	-6.8%[46.1 µM]	nt	nt	-19.9	nt
CCOC(=O)c1c(-c2ccccc2)csc1NC(=O)/C(C#N)=C/c1ccc(O)c(OC)c1	3.7%	-10.8%	?	?	-65.0*	-19.7%
O=C1NC(=S)NC(=O)C1=Cc1cccc2cc3ccccc3cc12	nt	nt	?	?	-94.2*	10µM*
COc1ccc(S(=O)(=O)N2CCCCCC2)cc1N(C)S(=O)(=O)c1ccc(Cl)cc1	?	-42.3%	?	?	-60.5*	?
CC1CCCCN1c1ncnc2ccccc12 (centres undefined)	?	?	nt	11.4%	-88.4*	?
Cc1cc2oc(C(=O)Nc3cccc(-c4nc5ccccc5o4)c3)c(C)c2cc1Cl	-0.7%[46.1 µM]	?	nt	nt	10.6	nt
Cc1ccc(S(=O)(=O)NCCC(=O)OCC(=O)NCCc2ccccc2)cc1C	?	9.8%	8.5%	10.8%	-25.3	-0.7%
COc1cc(C(=O)NC2CCCC2)c(Br)c(OC)c1OC	16.8%[46.1 µM]	-18.3%[46.1 µM]	-2.5%	1.3%	62.4	12.1%
Cc1ccc2c(c1)N(C(=O)CCC(=O)Nc1ccccc1Br)CC(C)O2 (centres undefined)	nt	nt	-22.6%	?	?	-19.7%
Cc1cccc(C)c1OC(=O)CSc1nnc(-c2ccc3c(c2)OCO3)o1	?	-2.7%[46.1 µM]	nt	nt	6.9	nt
O=C(CNC(=O)C12CC3CC(CC(C3)C1)C2)N1CCN(S(=O)(=O)/C=C/c2ccccc2)CC1	-16.9%	?	?	9.28µM*	-71.9*	-1.4%
O=C1CSC2(C(=O)N(Cc3ccccc3)c3ccccc32)N1c1ccc(Cl)cc1 (centres undefined)	nt	-19.1%[46.1 µM]	nt	nt	-1.1	nt
O=C1COCc2ccc(-c3ccc(Cl)cc3)cc2N1CCN1CCOCC1	nt	nt	nt	nt	-8.7	nt
